Test results from PubChem BioAssay AID602144 (Vanderbilt Specialized Chemistry Center, 2011).
“And” between values parts separate entries of the source, which are not always exact repeats. Equal entries are not always repeated. The source made the active and inactive calls. Cut-off read from the data, not from the text of the source: active = remaining activity below about 50%; inactive = the rest.

Target: Phospholipase D1 (Homo sapiens) (UniProt Q13393)
Assay: cellular phospholipase D1 activity inhibition – Calu-1 cells, single concentration (AID 602144);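 note: tested at 200 nM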
Settings: cellular PLD1 activity, active compounds read low

Sequence of Phospholipase D1 (Homo sapiens) (Q13393 whole entry, looked up): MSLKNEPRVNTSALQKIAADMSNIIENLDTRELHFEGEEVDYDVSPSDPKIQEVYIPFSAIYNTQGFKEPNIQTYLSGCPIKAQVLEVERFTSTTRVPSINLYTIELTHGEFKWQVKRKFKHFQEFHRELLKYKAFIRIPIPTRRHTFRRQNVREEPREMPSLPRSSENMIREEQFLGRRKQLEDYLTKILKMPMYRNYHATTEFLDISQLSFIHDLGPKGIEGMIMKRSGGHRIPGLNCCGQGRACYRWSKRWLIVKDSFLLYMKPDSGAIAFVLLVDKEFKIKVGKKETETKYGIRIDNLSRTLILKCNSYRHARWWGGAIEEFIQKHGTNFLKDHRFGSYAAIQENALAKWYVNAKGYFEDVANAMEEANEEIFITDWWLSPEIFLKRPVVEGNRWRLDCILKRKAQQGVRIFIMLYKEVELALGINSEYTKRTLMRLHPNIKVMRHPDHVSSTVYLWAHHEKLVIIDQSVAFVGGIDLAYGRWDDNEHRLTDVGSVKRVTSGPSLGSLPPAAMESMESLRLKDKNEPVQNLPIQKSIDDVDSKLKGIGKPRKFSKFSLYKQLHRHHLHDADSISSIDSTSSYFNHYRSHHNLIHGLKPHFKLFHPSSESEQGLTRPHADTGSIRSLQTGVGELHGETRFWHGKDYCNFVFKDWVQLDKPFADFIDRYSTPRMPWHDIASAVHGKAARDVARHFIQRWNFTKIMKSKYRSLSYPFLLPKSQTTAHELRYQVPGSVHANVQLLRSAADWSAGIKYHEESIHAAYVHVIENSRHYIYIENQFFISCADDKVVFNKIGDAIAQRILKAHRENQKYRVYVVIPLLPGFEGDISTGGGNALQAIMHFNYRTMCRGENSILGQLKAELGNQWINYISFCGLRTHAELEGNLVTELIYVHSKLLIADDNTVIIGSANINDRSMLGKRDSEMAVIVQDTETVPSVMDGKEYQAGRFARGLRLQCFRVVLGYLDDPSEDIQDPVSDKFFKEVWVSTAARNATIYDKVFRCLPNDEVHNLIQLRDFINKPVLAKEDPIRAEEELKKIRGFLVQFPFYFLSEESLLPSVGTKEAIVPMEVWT
Sequence of Phospholipase D1 (Homo sapiens) (Q13393 whole entry, looked up): as above

Structure (SMILES) | remaining activity
Cc1ccc(C(=O)NCCN2CCC(n3c(=O)[nH]c4cc(Br)ccc43)CC2)cc1 | 3.74% (active)
C[C@@H](CN1CCC(c2nc3ccccc3[nH]2)CC1)NC(=O)c1ccc2ccccc2c1 | 58.7% (inactive)
O=C(NCCN1CCC2(C=Cc3ccccc32)CC1)c1ccc2ccccc2c1 | 127% (inactive)
C[C@@H](CN1CCC(n2c(=O)[nH]c3ccccc32)CC1)NC(=O)CCc1ccc(F)cc1 | 53.9% (inactive)
O=C(NCCN1CCC(n2c(=O)[nH]c3ccccc32)CC1)c1ccc(Cc2ccccc2)cc1 | 91.5% (inactive)
O=C(NCCN1CCN(c2ccncc2)CC1)c1cc2cc(F)ccc2[nH]1 | 162% (inactive)
O=C(NCCN1CCC(n2c(=O)[nH]c3ccccc32)CC1)c1cnc2ccccc2n1 | 83.7% (inactive)
C[C@@H](CN1CCC(n2c(=O)[nH]c3ccc(F)cc32)CC1)NC(=O)c1ccc(Cl)cc1 | 17.7% (active)
O=C(CCN1CCC(n2c(=O)[nH]c3ccccc32)CC1)NCc1ccc(Cl)cc1 | 98.9% (inactive)
O=C(NCCN1CCC(c2nc3ccccc3[nH]2)CC1)c1ccc2ccccc2c1 | 101% (inactive)
O=C(NCCN1CCC(n2c(=O)[nH]c3ccccc32)CC1)C1(c2ccccc2)CCC1 | 127% (inactive)
NC1(CN2CCC(n3c(=O)[nH]c4cc(Cl)ccc43)CC2)CCCC1 (tested in a mixture with another compound) | 70.2% (inactive)
O=C(NCCN1CCC(n2c(=O)[nH]c3ccccc32)CC1)C1CCc2ccccc2C1 (stereo unspecified) | 77.8% (inactive)
Cn1c(C2CCN(CCN)CC2)nc2ccccc21 (tested in a mixture with another compound) | 75% (inactive)
O=C(NCCN1CCC(n2c(=O)[nH]c3ccccc32)CC1)C1CCCCCCCCCC1 | 85.9% (inactive)
O=C(NCCN1CCN(c2ncccn2)CC1)c1ccc(F)cc1 | 76.5% (inactive)
Cc1ccc(C(=O)N[C@@H](C)CN2CCC(n3c(=O)[nH]c4ccc(F)cc43)CC2)cc1 | 27.4% (active)
O=C(NCCN1CCC(n2c(=O)[nH]c3cc(I)ccc32)CC1)c1ccc(Cl)cc1 | 15.6% (active)

Structure (SMILES) | remaining activity
O=C(NCCN1CCC(n2c(=O)n(C(=O)c3ccc(Cl)cc3)c3ccccc32)CC1)c1ccc(Cl)cc1 | 27.8% (active)
O=C(NCCN1CCC2(C=Cc3ccccc32)CC1)[C@H]1C[C@@H]1c1ccccc1 | 107% (inactive)
C[C@@H](CN1CCC(c2nc3ccccc3[nH]2)CC1)NC(=O)C1CC1c1ccccc1 (stereo partly specified) | 87.4% (inactive)
O=c1[nH]c2ccccc2n1C1CCN(CCNS(=O)(=O)c2ccc(Cl)cc2)CC1 | 137% (inactive)
NC1(CN2CCC(c3nc4ccccc4[nH]3)CC2)CCCC1 (tested in a mixture with another compound) | 81.2% (inactive)
C[C@@H](CN1CCC(n2c(=O)[nH]c3ccccc32)CC1)NC(=O)Cc1cccs1 | 101% (inactive)
O=C(N[C@@H](Cc1ccccc1)CN1CCC(n2c(=O)[nH]c3ccccc32)CC1)c1ccc(F)c(F)c1 | 90.2% (inactive)
O=C(NCCN1CCC2(CCc3ccccc32)CC1)c1cnc2ccccc2c1 | 113% (inactive)
CC(C(=O)NCCN1CCC(n2c(=O)[nH]c3ccccc32)CC1)(c1ccccc1)c1ccccc1 | 104% (inactive)
C[C@@H](NC(=O)NCCN1CCC(n2c(=O)[nH]c3ccccc32)CC1)c1ccccc1 | 131% (inactive) and 118% (inactive)
CC(C)[C@@H](CN1CCC(n2c(=O)[nH]c3ccccc32)CC1)NC(=O)c1cc2cc(F)ccc2[nH]1 | 69.6% (inactive)
O=c1[nH]c2ccccc2n1C1CCN(CCNS(=O)(=O)c2ccccc2Br)CC1 | 112% (inactive)
O=C(CCCN1CCC(O)(c2ccc(Cl)cc2)CC1)c1ccc(F)cc1 | 80.1% (inactive)
O=C(NCCN1CCN(c2ncccn2)CC1)c1ccc(Cl)cc1 | 80.9% (inactive)
O=c1[nH]c2ccccc2n1C1CCN(CCNS(=O)(=O)c2ccc(F)cc2)CC1 | 129% (inactive)
O=C(NCCN1CCC(n2c(=O)[nH]c3ccccc32)CC1)Nc1cccc(C(F)(F)F)c1 | 135% (inactive)
C[C@@H](CN1CCC2(CC1)CCN(C)C2=O)NC(=O)c1cnc2ccccc2c1 | 127% (inactive)
C[C@H](N)CN1CCC(c2nc3ccccc3n2C)CC1 (tested in a mixture with another compound) | 88.8% (inactive)
